Records with an inconclusive call do not appear. Where a call stands in place of a potency, no number is given. The source made the active and inactive calls. Calls come from the whole dose curve; as a rule, active = well fitted inhibition curve with a large enough effect; inconclusive = small, poorly fitted or top-dose-only effect, or effect the other way; inactive = flat fitted curve, though single readings scatter.
Potency is the fitted concentration of half-maximal effect.

Chain of Ubiquitin carboxyl-terminal hydrolase 2 (Homo sapiens) (O75604 whole entry, looked up): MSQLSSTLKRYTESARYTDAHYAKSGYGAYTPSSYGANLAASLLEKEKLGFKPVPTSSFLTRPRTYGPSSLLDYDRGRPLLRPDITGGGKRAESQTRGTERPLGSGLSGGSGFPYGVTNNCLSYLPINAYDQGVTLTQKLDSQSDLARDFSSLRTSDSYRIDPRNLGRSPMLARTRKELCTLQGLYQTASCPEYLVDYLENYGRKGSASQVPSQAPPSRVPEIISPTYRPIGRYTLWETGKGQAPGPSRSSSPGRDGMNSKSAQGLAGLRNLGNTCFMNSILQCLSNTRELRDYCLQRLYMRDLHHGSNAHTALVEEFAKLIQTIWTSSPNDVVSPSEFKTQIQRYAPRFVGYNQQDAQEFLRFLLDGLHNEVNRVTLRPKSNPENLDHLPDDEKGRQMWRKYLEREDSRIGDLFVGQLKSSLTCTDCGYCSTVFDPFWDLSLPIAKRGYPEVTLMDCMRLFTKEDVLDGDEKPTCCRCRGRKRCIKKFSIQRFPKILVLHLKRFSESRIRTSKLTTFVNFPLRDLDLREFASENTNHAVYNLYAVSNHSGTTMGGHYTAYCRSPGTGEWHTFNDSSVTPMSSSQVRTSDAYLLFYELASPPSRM

This assay addresses Ubiquitin carboxyl-terminal hydrolase 2 (Homo sapiens) (UniProt O75604). Kind of assay: Ub-rhodamine 110 based assay for inhibitors Ubiquitin-specific Protease USP2a. Note: nearly all actives have a fitted effect of over 50% in size. As to conditions: USP2a Ub-rhodamine110 cleavage, fluorescence; series mostly up to 38.3 µM. The method in brief: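 5 nM USP2a preincubated with compounds for 30 min at RT in 20 mM Tris-HCl pH 8.0, 2 mM CaCl2, 2 mM beta-mercaptoethanol, 0.05% CHAPS. Cleavage of 150 nM Ub-rhodamine 110 read kinetically (Ex 485/Em 531) for 7 min.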
As for `CCOc1ccc(NC(=O)CSc2nnc(Cn3c(=O)sc4ccccc43)n2C)cc1`, the Potency result is “inactive”. For `O=c1[nH]c(=S)[nH]c2c1C(c1ccc(Br)cc1)c1c([nH]c(=S)[nH]c1=O)O2`, the Potency is 11.2 µM (active). The figure for `O=C(/C=C1\NC2(CCCC2)Cc2ccccc21)C(=O)N/N=C/c1ccc(O)c(O)c1` is 7.94 µM (active). With `CC(C)C(C(=O)O)N1C(=O)/C(=C/C=C/c2ccco2)SC1=S` (centres undefined), the Potency was 5.01 µM (active). For the compound `CCOc1ccc(C(=O)c2ccc(OCC)c(N)c2)cc1N`, the Potency entry is “inactive”. Take `COc1cc(NC(=O)COC(=O)CSc2ccccc2F)c(C)cc1[N+](=O)[O-]`: the Potency entry was “inactive”. Next, `O=C(c1ccc([N+](=O)[O-])cc1)N(Cc1ccc(Cl)cc1)N1C(=O)CCCC1=O`: “inactive”. The figure for `CCc1ccc([C@@H]2CC=C(C(=O)O)[C@H](c3ccc(C(C)(C)C)cc3)N2S(=O)(=O)c2ccc(C)cc2)cc1` is 10 µM (active); for `O=C(COC(=O)/C=C/c1ccc(Cl)cc1)NC1CC1` it is “inactive”; for `C=C1c2c(Cl)ccc(O)c2C(O)=C2C(=O)[C@]3(O)C(O)=C(C(N)=O)C(=O)[C@@H](N(C)C)[C@@H]3[C@@H](O)C12` (some centres undefined) it is 6.31 µM (active). For `COc1ccc(-c2cc(C(F)(F)F)nc(S(C)(=O)=O)n2)cc1`, the Potency entry was “inactive”. On to `CCOc1ccccc1N(CC(=O)NC(C)(C)C)C(=O)c1ccc(CN2CCOCC2)o1`, for which the Potency entry is “inactive”. On to `CC(C)c1ccc2c(c1)c(SC(C)(C)C)c(CC(C)(C)C(=O)O)n2Cc1ccc(Cl)cc1`, for which the Potency was 7.08 µM (active). `Cc1ccccc1NC(=O)CSc1nnc(-c2ccco2)c(-c2ccco2)n1`: the Potency is 10 µM (active). As for `CC1CCN(c2ccc3c(c2)S(=O)(=O)c2cccc(C(=O)NC4CC4)c2C3=O)CC1`, the Potency entry is “inactive”. Next, `C=C(C)COc1ccc(-c2[nH]ncc2Oc2ccccc2OCC)c(O)c1`: “inactive”; `CCCCc1ccc(/C=C2/C(=O)ON=C2c2ccccc2)s1`: “inactive”. Regarding `CN=c1scc(-c2ccccc2F)n1/N=C/c1ccc(O)c(O)c1O`, the Potency was 7.08 µM (active).

Take `Cc1ccc(C(=O)N/C(=C/c2ccco2)C(=O)Nc2cccc(C(=O)O)c2)cc1`: the Potency result is “inactive”. On to `C#CCOCCOCCOCCNc1nc(N2CCN(C(=O)CCCCCCCCCCNC(=O)[C@H]([C@@H](C)CC)n3cc(CCCCCN)nn3)CC2)nc(N2CCN(C(=O)CCCCCCCCCCNC(=O)[C@H]([C@@H](C)CC)n3cc(CCCCN=C(N)N)nn3)CC2)n1`, for which the Potency was 12.6 µM (active).

For `COc1ccc(-c2[nH]ncc2/C=C(/C#N)C(=O)NC2CCCCC2)cc1`, the Potency entry was “inactive”. Take `Cc1ccc(C2=NC(=O)/C(=C/c3cc(O)c(O)c(Br)c3)S2)cc1`: the Potency is 1.58 µM (active). As to `Oc1c(Cl)cc(Cl)c(Cl)c1Cc1c(O)c(Cl)cc(Cl)c1Cl`, the Potency is 3.16 µM (active). `CCn1c(SCC(=O)NCCc2ccccc2)nnc1-c1cccs1`: the Potency entry was “inactive”.

On to `CCOc1ccc2nc(NC(=O)Nc3ccccc3)sc2c1`, for which the Potency result was “inactive”. Take `COc1ccc(CN(Cc2cc3cc(C)ccc3[nH]c2=O)C(=O)N(C)C)cc1`: the Potency result is “inactive”. In the case of `CC[n+]1c(/C=C/N(C)c2ccccc2)n(-c2ccccc2)c2ccc(-c3nc4ccccc4s3)cc21`, the Potency entry was “inactive”.

As for `CCC(C)NC(=O)C1CN(S(=O)(=O)c2ccccc2)CCN1S(=O)(=O)c1ccccc1` (centres undefined), the Potency result was “inactive”.

As to `N#CCc1ccc(NC(=O)/C=C/c2ccc([N+](=O)[O-])o2)cc1`, the Potency was 10 µM (active). As to `Cc1ccc(-c2nc(N/N=C/c3ccncc3)c3ccccc3n2)cc1`, the Potency is 11.2 µM (active). The figure for `CCOc1ccc(C=NNc2ccc(S(=O)(=O)Nc3ccccc3C(=O)O)cc2[N+](=O)[O-])cc1` is 2.82 µM (active); for `COc1ccc(S(=O)(=O)N2CCCCC2)cc1NC(=O)Cc1c[nH]c2ccccc12` it is “inactive”; for `C#CCOCCOCCOCCNc1nc(N2CCN(C(=O)CCCCCCCCCCNC(=O)Cn3cc(CCCCCN)nn3)CC2)nc(N2CCN(C(=O)CCCCCCCCCCNC(=O)[C@H]([C@@H](C)CC)n3cc(CCCCCN)nn3)CC2)n1` it is “inactive”. With `COc1ccc(CCN2CC(C#N)=C3c4cc(OC)c(OC)cc4CCN3C2)cc1OC`, the Potency result was “inactive”. Consider `CC(C)(C)CC(C)(C)c1ccc(OCCOCC[N+](C)(C)Cc2ccccc2)cc1`, for which the Potency result was “inactive”.

In the case of `O=C1Nc2ccc(S(=O)(=O)N3CCCCCC3)c3cccc1c23`, the Potency entry is “inactive”. In the case of `CCc1c(O)nc(SCC(=O)Nc2ccccc2OC)[nH]c1=O`, the Potency result was “inactive”. With `CCN(CC(=O)Nc1ccc(NC(C)=O)cc1)C(=O)c1ccc(N2CCC(C)CC2)c([N+](=O)[O-])c1`, the Potency result is “inactive”. Take `O=C(NCCCN1CCCC1=O)c1cccc(N2CCCC2=O)c1`: the Potency entry is “inactive”.

(Values after PubChem BioAssay AID493170 (National Center for Advancing Translational Sciences (NCATS), 2011).)
